# Test results as given in PubChem BioAssay (NCI).
# About 79,000 compounds went through this panel and 15% of them were active in at least one assay; those are over-represented in the sample as a whole. Values without a mark were called inactive. Calls of active or inactive are those of the source. Cut-off read from the data, not from the text of the source: active = growth inhibition above about 70%; inactive = the rest.
# What was measured:
# [1] = NCI Yeast Anticancer Drug Screen. Data for the rad50 strain (AID 155);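 note: 0% = growth of vehicle-only cultures of the same strain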; conditions: S. cerevisiae rad50 strain growth inhibition, hits give high values
# Summary of the method: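 Vehicle-treated cultures provide the reference for the growth inhibition reported for compound-exposed, repair-deficient yeast.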
# [2] = NCI Yeast Anticancer Drug Screen. Data for the mec2-1 strain (AID 157); conditions: S. cerevisiae mec2-1 strain, hits give high values
# Summary of the method: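 Using mec2-1 yeast: add compound, measure growth, express inhibition versus vehicle-treated cultures.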
# [3] = NCI Yeast Anticancer Drug Screen. Data for the sgs1 mgt1 strain (AID 161);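 note: 0% = growth of cultures given vehicle only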; conditions: S. cerevisiae sgs1 mgt1 strain, hits give high values
# Summary of the method: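 This yeast growth screen uses a strain with defined DNA-repair lesions; compound-treated growth is compared with vehicle-treated growth.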
# [4] = NCI Yeast Anticancer Drug Screen. Data for the cln2 rad14 strain (AID 165);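 note: 0% = growth equal to vehicle treated cultures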; conditions: S. cerevisiae cln2 rad14 strain, hits give high values
# Summary of the method: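 Yeast strain cln2 rad14, bearing defects in cell cycle control and DNA repair, serves as the test system; values reflect growth inhibition compared with vehicle.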
# [5] = NCI Yeast Anticancer Drug Screen. Data for the bub3 strain (AID 167); conditions: S. cerevisiae bub3 mutant strain, hits give high values
# Summary of the method: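 Mutant yeast screening strain plus compound; vehicle-treated cultures serve as the 0% inhibition reference.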
# [6] = NCI Yeast Anticancer Drug Screen. Data for the wt2 strain (AID 169); conditions: S. cerevisiae wt2 strain growth inhibition, hits give high values
# Summary of the method: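 Treated yeast vs. vehicle-treated yeast: growth inhibition determined.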
# [7] = NCI Yeast Anticancer Drug Screen. Data for the mlh1 rad18 strain (AID 175); conditions: S. cerevisiae mlh1 rad18 strain growth inhibition, hits give high values
# Summary of the method: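 Steps: expose repair-defective yeast to compound; measure growth; express inhibition against vehicle-treated controls.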
# [8] = at 5.0 µM (retest, dose inferred, filed as 0.5)
# [9] = at 50.0 µM (retest, dose inferred, filed as 5.0)
smiles,measurement,setting,value
O=C1NC(=S)NC(=O)C1=C/C=C/c1ccccc1,growth inhibition,[1]; [8],33%
same,growth inhibition,[1]; [9],40%
same,growth inhibition,[1]; at 50.0 µM,73% (active)
same,growth inhibition,[2]; [8],40%
same,growth inhibition,[2]; [9],32%
same,growth inhibition,[2]; at 50.0 µM,46.6%
same,growth inhibition,[3]; [8],4%
same,growth inhibition,[3]; [9],89% (active)
same,growth inhibition,[3]; at 50.0 µM,79.7% (active)
same,growth inhibition,[4]; [8],44%
same,growth inhibition,[4]; [9],89% (active)
same,growth inhibition,[4]; at 50.0 µM,31.8%
same,growth inhibition,[5]; [8],26%
same,growth inhibition,[5]; [9],84% (active)
same,growth inhibition,[5]; at 50.0 µM,73.7% (active)
same,growth inhibition,[6]; at 1.2 µM,-15%
same,growth inhibition,[6]; at 3.7 µM,-3%
same,growth inhibition,[6]; at 11.0 µM,2%
same,growth inhibition,[6]; at 33.0 µM,46%
same,growth inhibition,[6]; at 100.0 µM,98% (active)
same,growth inhibition,[7]; [8],29%
same,growth inhibition,[7]; [9],33%
same,growth inhibition,[7]; at 50.0 µM,69.7%
CC1=C[n+]2cc(C)ccc2Sc2c1ccc1ccccc21,growth inhibition,[1]; [8],-2%
same,growth inhibition,[1]; [9],24%
same,growth inhibition,[1]; at 50.0 µM,64.3%
same,growth inhibition,[2]; [8],11%
same,growth inhibition,[2]; [9],50%
same,growth inhibition,[2]; at 50.0 µM,74.7% (active)
same,growth inhibition,[3]; [8],-20%
same,growth inhibition,[3]; [9],10%
same,growth inhibition,[3]; at 50.0 µM,80.5% (active)
same,growth inhibition,[4]; [8],-2%
same,growth inhibition,[4]; [9],4%
same,growth inhibition,[4]; at 50.0 µM,28.8%
same,growth inhibition,[5]; [8],0%
same,growth inhibition,[5]; [9],29%
same,growth inhibition,[5]; at 50.0 µM,66.9%
C/C(=N\N=C(/[Se])N1CC2CCC(CC2)C1)c1ccccn1,growth inhibition,[1]; [8],62%
same,growth inhibition,[1]; [9],79% (active)
same,growth inhibition,[1]; at 50.0 µM,87.5% (active)
same,growth inhibition,[2]; [8],40%
same,growth inhibition,[2]; [9],80% (active)
same,growth inhibition,[2]; at 50.0 µM,90.2% (active)
same,growth inhibition,[3]; [8],53%
same,growth inhibition,[3]; [9],73% (active)
same,growth inhibition,[3]; at 50.0 µM,89.5% (active)
same,growth inhibition,[4]; [8],32%
same,growth inhibition,[4]; [9],65%
same,growth inhibition,[4]; at 50.0 µM,85.2% (active)
same,growth inhibition,[5]; [8],51%
same,growth inhibition,[5]; [9],81% (active)
same,growth inhibition,[5]; at 50.0 µM,90.3% (active)
same,growth inhibition,[7]; [8],64%
same,growth inhibition,[7]; [9],84% (active)
O=C1C2CCN(CC2)C1CN1CCOCC1 (stereo not drawn),growth inhibition,[1]; [8],15%
same,growth inhibition,[1]; [9],22%
same,growth inhibition,[1]; at 50.0 µM,88.3% (active)
same,growth inhibition,[2]; [8],22%
same,growth inhibition,[2]; [9],-8%
same,growth inhibition,[2]; at 50.0 µM,90.8% (active)
same,growth inhibition,[3]; [8],3%
same,growth inhibition,[3]; [9],8%
same,growth inhibition,[3]; at 50.0 µM,87.2% (active)
same,growth inhibition,[4]; [8],10%
same,growth inhibition,[4]; [9],11%
same,growth inhibition,[4]; at 50.0 µM,19.2%
same,growth inhibition,[5]; [8],-1%
same,growth inhibition,[5]; [9],2%
same,growth inhibition,[5]; at 50.0 µM,89.1% (active)
same,growth inhibition,[7]; [8],10%
same,growth inhibition,[7]; [9],16%
CC(C)(Br)C(=O)C(Br)Br,growth inhibition,[1]; [8],97% (active)
same,growth inhibition,[1]; [9],99% (active)
same,growth inhibition,[1]; at 50.0 µM,86.3% (active)
same,growth inhibition,[2]; [8],100% (active)
same,growth inhibition,[2]; [9],99% (active)
same,growth inhibition,[2]; at 50.0 µM,89% (active)
same,growth inhibition,[3]; [8],98% (active)
same,growth inhibition,[3]; [9],99% (active)
same,growth inhibition,[3]; at 50.0 µM,89.7% (active)
same,growth inhibition,[4]; [8],95% (active)
same,growth inhibition,[4]; [9],99% (active)
same,growth inhibition,[4]; at 50.0 µM,88.8% (active)
same,growth inhibition,[5]; [8],100% (active)
same,growth inhibition,[5]; [9],99% (active)
same,growth inhibition,[5]; at 50.0 µM,88.7% (active)
same,growth inhibition,[7]; [8],98% (active)
same,growth inhibition,[7]; [9],98% (active)
c1ccc2c(NCCCCCCNc3c4ccccc4nc4ccccc34)c3ccccc3nc2c1,growth inhibition,[1]; [8],68%
same,growth inhibition,[1]; [9],89% (active)
same,growth inhibition,[1]; at 50.0 µM,75.4% (active)
same,growth inhibition,[2]; [8],43%
same,growth inhibition,[2]; [9],80% (active)
same,growth inhibition,[2]; at 50.0 µM,73.5% (active)
same,growth inhibition,[3]; [8],54%
same,growth inhibition,[3]; [9],83% (active)
same,growth inhibition,[3]; at 50.0 µM,61.5%
same,growth inhibition,[4]; [8],20%
same,growth inhibition,[4]; [9],57%
same,growth inhibition,[4]; at 50.0 µM,8.4%
same,growth inhibition,[5]; [8],56%
same,growth inhibition,[5]; [9],88% (active)
same,growth inhibition,[5]; at 50.0 µM,73.1% (active)
same,growth inhibition,[7]; [8],61%
same,growth inhibition,[7]; [9],83% (active)
CC(=O)[O-].O=C([CH-]C(=O)c1ccccc1)c1ccccc1.O=C([CH-]C(=O)c1ccccc1)c1ccccc1.[Sm+3],growth inhibition,[1]; at 1.2 µM,9%
same,growth inhibition,[1]; at 3.7 µM,-5%
same,growth inhibition,[1]; [8],55%
same,growth inhibition,[1]; at 11.0 µM,79% (active)
same,growth inhibition,[1]; at 33.0 µM,96% (active)
same,growth inhibition,[1]; [9],55%
same,growth inhibition,[1]; at 50.0 µM,90.8% (active)
same,growth inhibition,[1]; at 100.0 µM,98% (active)
same,growth inhibition,[2]; at 1.2 µM,-2%
same,growth inhibition,[2]; at 3.7 µM,5%
same,growth inhibition,[2]; [8],42%
same,growth inhibition,[2]; at 11.0 µM,47%
same,growth inhibition,[2]; at 33.0 µM,97% (active)
same,growth inhibition,[2]; [9],42%
same,growth inhibition,[2]; at 50.0 µM,93% (active)
same,growth inhibition,[2]; at 100.0 µM,98% (active)
same,growth inhibition,[3]; [8],50%
same,growth inhibition,[3]; [9],50%
same,growth inhibition,[3]; at 50.0 µM,92.8% (active)
same,growth inhibition,[5]; at 1.2 µM,16%
same,growth inhibition,[5]; at 3.7 µM,19%
same,growth inhibition,[5]; [8],52%
same,growth inhibition,[5]; at 11.0 µM,84% (active)
same,growth inhibition,[5]; at 33.0 µM,97% (active)
same,growth inhibition,[5]; [9],52%
same,growth inhibition,[5]; at 50.0 µM,90.8% (active)
same,growth inhibition,[5]; at 100.0 µM,98% (active)
same,growth inhibition,[7]; [8],44%
same,growth inhibition,[7]; [9],44%
same,growth inhibition,[7]; at 50.0 µM,90.2% (active)
CCC[CH2][Pb]([Cl])([CH2]CCC)[CH2]CCC,growth inhibition,[1]; [8],99% (active)
same,growth inhibition,[1]; [9],98% (active)
same,growth inhibition,[1]; at 50.0 µM,88% (active)
same,growth inhibition,[2]; [8],100% (active)
same,growth inhibition,[2]; [9],99% (active)
same,growth inhibition,[2]; at 50.0 µM,92% (active)
same,growth inhibition,[3]; [8],100% (active)
same,growth inhibition,[3]; [9],99% (active)
same,growth inhibition,[3]; at 50.0 µM,92.2% (active)
same,growth inhibition,[4]; [8],98% (active)
same,growth inhibition,[4]; [9],98% (active)
same,growth inhibition,[4]; at 50.0 µM,91.2% (active)
same,growth inhibition,[5]; [8],100% (active)
same,growth inhibition,[5]; [9],98% (active)
same,growth inhibition,[5]; at 50.0 µM,89.9% (active)
same,growth inhibition,[7]; [8],99% (active)
same,growth inhibition,[7]; [9],98% (active)
